# Results as given in ChEMBL document CHEMBL3988442, “University of Dundee, Small-Polar-MMV Screening Library” (2021).
# The whole screen tested about 66,000 compounds, of which about 960 (1.5%) showed an effect of 50% or more. Only a selection was taken, and strong results are over-represented in it overall.
# System: Trypanosoma brucei
# Test: Trypanosoma brucei 72 hour study
# Type: functional, organism-based
# Parameters: scale not given: in the data most compounds retested in dose-response had high values
smiles,measurement,setting,value
COc1ccc(C2CCCN2C(=O)NCCCn2ccnc2)cc1 (stereo unspecified),Percent Effect,"30.3 µM, […]",-18.05%
CC(Nc1ncnc2c1CCNC2)c1ccc(C(C)(C)C)cc1 (stereo unspecified),Percent Effect,"30.3 µM, […]",90.36%
Cc1ccccc1C(CNc1ncnc2c1CCNC2)N(C)C (stereo unspecified),Percent Effect,"30 µM, 30.03 µM",-30.9%
Cc1ccccc1C(Nc1ncnc2c1CCNC2)c1ccccc1 (stereo unspecified),Percent Effect,"30 µM, 30.03 µM",-12.11%
Cc1cc(C)n(CC(C)Nc2ncnc3c2CCNC3)n1 (stereo unspecified),Percent Effect,"30 µM, 30.03 µM",-30.59%
CCOc1ccc(C(C)Nc2ncnc3c2CCNC3)cc1OCC (stereo unspecified),Percent Effect,"30.3 µM, […]",2.402%
CCCc1ccc(C(C)Nc2ncnc3c2CCNC3)cc1 (stereo unspecified),Percent Effect,"30.3 µM, […]",56.69%
CC(Nc1ncnc2c1CCNCC2)c1nc2c(s1)CCCC2 (stereo unspecified),Percent Effect,"30 µM, 30.03 µM",6.589%
CC(Nc1ncnc2c1CCNC2)c1ccc2c(c1)CCCC2 (stereo unspecified),Percent Effect,"30.3 µM, […]",100.2%
CC(C)Nc1ncnc2c1CCNCC2,Percent Effect,"30.3 µM, […]",-40.35%
CCNC(c1ccc(F)cc1)c1cccnc1 (stereo unspecified),Percent Effect,"30 µM, 30.03 µM",-17.98%
O=C(O)C(F)(F)F.O=C(c1cccs1)N1CC[C@@H](N2CCOCC2)[C@@H]1Cc1ccccc1,Percent Effect,"30 µM, 30.03 µM",16.01%
O=C(O)C(F)(F)F.O=C(O)[C@]12CCCN(CC3CCOC3)C[C@H]1CN(c1ncccn1)C2 (stereo partly specified),Percent Effect,"30.3 µM, […]",-92.21%
Cc1cccc(C(=O)N2CCCN(CCCSCC#N)CC2)c1,Percent Effect,"30 µM, 30.03 µM",-25.24%
O=C(O)C(F)(F)F.O=C(c1ccccc1)N1CCC[C@]2(C[C@@H](Oc3ncccc3F)CO2)C1,Percent Effect,"30 µM, 30.03 µM",-46.98%
CC(C)CC(=O)NCCn1nc(C2CCNC2)c2cccnc21.Cl (stereo unspecified),Percent Effect,"30.3 µM, […]",2.604%
CC(=O)N1N=C(c2ccco2)OC1C(=O)N(CC(C)C)CC(C)C (stereo unspecified),Percent Effect,"30.3 µM, […]",65.41%
same,Percent Effect,"10 mM, 10 mM as filed; unlikely as a test dose",-14.31%
CC(=O)N1N=C(c2ccco2)OC1C(=O)NCC(C)C (stereo unspecified),Percent Effect,"30.3 µM, […]",15.99%
same,Percent Effect,"10 mM, 10 mM as filed; unlikely as a test dose",-43.02%
CC(=O)N1N=C(c2ccco2)OC1C(=O)N(C)CCc1ccccc1 (stereo unspecified),Percent Effect,"30.3 µM, […]",-0.7394%
same,Percent Effect,"10 mM, 10 mM as filed; unlikely as a test dose",-39.66%
CCCc1nc(N2CCCN(c3ncccn3)CC2)c2cnn(C)c2n1,Percent Effect,"30 µM, 30.03 µM",-12.92%
CCCc1nc(N2CCCN(c3ccncc3)CC2)c2cnn(C)c2n1,Percent Effect,"30 µM, 30.03 µM",59.27%
CCCc1nc(N2CCN(Cc3ccccn3)CC2)c2cnn(C)c2n1,Percent Effect,"30 µM, 30.03 µM",36.81%
CC(=O)N1CCC(n2nccc2-c2cnc(N)nc2)CC1,Percent Effect,"30.3 µM, […]",-9.866%
Cn1ncc2c(NC3CCCN(C(=O)C4CC4)C3)nc(C(C)(C)C)nc21 (stereo unspecified),Percent Effect,"30 µM, 30.03 µM",43.28%
Cn1ncc2c(N[C@H]3CC[C@@H](N)CC3)nc(C(C)(C)C)nc21,Percent Effect,"30.3 µM, […]",99.86%
Cn1ncc2c(N[C@H]3CCCC[C@@H]3O)nc(C(C)(C)C)nc21,Percent Effect,"30.3 µM, […]",-1.471%
Cc1cccc(C(=O)N2C[C@@H]3CCN(c4cccnc4)C[C@@H]3C2)c1.O=C(O)C(F)(F)F,Percent Effect,"30 µM, 30.03 µM",1.381%
COCCN1C(=O)CC[C@@H]2[C@H]1CCN2Cc1cccc(C#N)c1.O=C(O)C(F)(F)F,Percent Effect,"30.3 µM, […]",-247.8%
CCC(C)S(=O)(=O)N(Cc1ccco1)Cc1ccccc1O (stereo unspecified),Percent Effect,"30 µM, 30.03 µM",-17.24%
CCCN(Cc1ccccc1O)S(=O)(=O)C(C)CC (stereo unspecified),Percent Effect,"30 µM, 30.03 µM",101.6%
CCCN(Cc1ccccc1O)S(=O)(=O)N(C)CC,Percent Effect,"30 µM, 30.03 µM",-50.11%
Cl.Nc1ccc(-c2cnc(C3CCCN3)cn2)cn1 (stereo unspecified),Percent Effect,"30.3 µM, […]",19.85%
O=C(NCCN1CCCC1)c1cc2c(s1)CCN2c1ncccn1,Percent Effect,"30.3 µM, […]",35.85%
Cc1ccc(N2CCc3sc(C(=O)NCCN4CCCC4)cc32)nn1,Percent Effect,"30.3 µM, […]",54.03%
Cc1ccc(N2CCc3sc(C(=O)N4CCOCC4)cc32)nn1,Percent Effect,"30.3 µM, […]",-27.02%
Cc1cc(C(=O)N2CC[C@H]3[C@H](C[C@@H](CN4CCCC4)N3C)C2)c(C)o1.O=C(O)C(F)(F)F.O=C(O)C(F)(F)F,Percent Effect,"30.3 µM, […]",-13.25%
Cl.O=C(NCCn1nc(C2CCNC2)c2cccnc21)C1CCC1 (stereo unspecified),Percent Effect,"30.3 µM, […]",-2.901%
Cc1cc(C)c2c(N3CCN(C(=O)N(C)C)CC3)ncnc2n1,Percent Effect,"30 µM, 30.03 µM",-10.57%
Cc1nnc(N2CCCC(C(=O)c3cccc(Cl)c3)C2)o1 (stereo unspecified),Percent Effect,"30 µM, 30.03 µM",-2.386%
O=C(c1cccc(Cl)c1)C1CCCN(c2nnc(C3CCC3)o2)C1 (stereo unspecified),Percent Effect,"30 µM, 30.03 µM",75.84%
O=C(c1cccnc1)C1CCCN(c2nnc(C3CC3)o2)C1 (stereo unspecified),Percent Effect,"30 µM, 30.03 µM",-35.25%
NCCn1cc(C(=O)N2CCCCCC2c2ccco2)nn1 (stereo unspecified),Percent Effect,"30 µM, 30.03 µM",-18.67%
Cn1ncc2ccc(C3CCCN(Cc4cccs4)C3)nc21 (stereo unspecified),Percent Effect,"30.3 µM, […]",11.55%
Oc1cc(-c2nccs2)nc(C2CCN(Cc3cccs3)CC2)n1,Percent Effect,"30.3 µM, […]",-16.93%
Oc1cc(C2CCCCN2Cc2ccsc2)nc(-c2ccncc2)n1 (stereo unspecified),Percent Effect,"30.3 µM, […]",-12.11%
Oc1cc(C2CCCN(Cc3cccs3)C2)nc(-c2ccccn2)n1 (stereo unspecified),Percent Effect,"30.3 µM, […]",100.2%
Oc1cc(C2CCCCN2Cc2cccs2)nc(-c2ccccn2)n1 (stereo unspecified),Percent Effect,"30.3 µM, […]",99.61%
Oc1cc(C2CCCCN2Cc2cccs2)nc(-c2ccncc2)n1 (stereo unspecified),Percent Effect,"30.3 µM, […]",-2.917%
